Assay outcomes deposited in PubChem BioAssay by The Scripps Research Institute Molecular Screening Center.
FBW7 act = activators of human E3 ligase FBW7; Q969H0; AlphaScreen FBW7–phospho-cyclin E peptide binding, activator screen; normalized activity (activation), % at 26.1 µM; hit rate 0.13% among 650,000; in the data active = normalized activity above about 1.9%;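 note: purified mutant Fbw7 with reduced substrate affinity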
TEAD-YAP block = TEAD-YAP interaction inhibition. HEK-TIYL cells, TEAD-Gal4/YAP UAS-luciferase luminescence. inhibition, % at 9.12 µM. hit rate 1.4% among 640,000. AID 1259422; in the data active = inhibition above about 32%;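 note: 0% = median of test compound wells and 100% = reference inhibitor wells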
MITF inh = inhibitors of human MITF; O75030; AlphaScreen MITF homodimerization, bead proximity signal; inhibition, % at 2.6 µM; hit rate 0.91% among 650,000; AID 1259374; in the data active = inhibition above about 50%;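 note: 0% = vehicle wells with protein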
GPR151 activ = activates the human receptor GPR151; PathHunter beta-arrestin GPR151 cells, luminescence; activation, % at 11.2 µM; hit rate 1% among 650,000; AID 1508602; in the data active = activation above about 4.9%;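 note: 0% = median of compound wells and 100% = cells with positive control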
Active calls of the source: *; ! = not active in a repeat. Hits are enriched below; roughly 3.5% of the tested compounds scored in any of these assays.

SMILES | FBW7 act | TEAD-YAP block | MITF inh | GPR151 activ
O=c1c(CN2CCSCC2)coc2ccccc12 | 1 | 3 | 14 | 0
CCOC(=O)c1ccc(NCc2ccc(OC)cc2)cc1 | 0 | -7 | -27 | 0
CCOC(=O)C(C)C1=Nc2ccccc2C(c2ccccc2)(c2ccccc2)N1C (stereo unspecified) | 0 | -5 | 10 | 0
CCOC(=O)c1c(N)sc(C(=O)Nc2cccc(Cl)c2)c1C | 0 | 50* | 1 | -8
CC(Cc1cnccn1)NC(=O)CCc1nnc(CCC2CCCCC2)o1 (stereo unspecified) | 0 | 4 | 2 | 2
CNC(=O)c1cc2ccccc2oc1=N | 0 | 6 | 7 | 0
N#Cc1c(NC(=O)CSc2ncn[nH]2)sc2c1CCCC2 | 0 | 49* | 4 | -1
COc1ccc(Cc2cnc(NC(=O)/C=C/c3ccccc3)s2)cc1 | 0 | 56* | -2 | 2
CC1CCCCC1N1CCN(C2CCN(Cc3ccccc3)CC2)CC1 (stereo unspecified) | 0 | -10 | 50 | 2
COCCN(CC(=O)NC1CCCCC1)C(=O)/C=C/C(=O)c1ccc(OC)cc1O | 0 | 49* | -2 | 2
O=C(O)C(NS(=O)(=O)c1ccc([N+](=O)[O-])cc1)c1ccccc1 (stereo unspecified) | 0 | 4 | 16 | 2
COc1ccc(NC(=O)/C(C#N)=C/c2ccc(Br)o2)cc1 | 0 | -14 | 9 | 0
COc1cc(CC(=O)OCC(=O)c2ccc(Br)cc2)cc(OC)c1OC | 0 | 59* | 1 | 1
c1ccc(-n2cnc3c(NCc4nc5ccccc5[nH]4)nc(Nc4ccccn4)nc32)cc1 | 0 | 53* | -3 | -1
CN1CCN(c2ncn(-c3ccc(Nc4nccc(-c5cc(C#N)cc(N6CCC(O)CC6)c5)n4)cc3)n2)CC1 | 0 | 42* | 3 | -1
CN1C(=O)CCC12CCN(Cc1cccn1-c1ccccn1)CC2 | 0 | -2 | 4 | 1
O=C(Cc1c(F)cccc1Cl)Nc1nnc(C2CC2)s1 | 0 | -14 | -1 | 2
COc1cc2c(cc1OC)C(C)N(C(=O)c1ccccc1Cl)CC2 (stereo unspecified) | 0 | 0 | -7 | 0
COc1cccc(C2NC(=O)NC(C)=C2C(=O)Nc2ccc(F)cc2)c1OC (stereo unspecified) | 0 | 43* | -16 | -2
CN(C)CCNc1ccnc2c(-c3ccccc3CO)cnn12 | 1 | 6 | 25 | -1
NC(C(=O)N1CCC(Nc2ccc3[nH]ncc3c2)CC1)c1ccc(-c2ccccc2)cc1 (stereo unspecified) | 0 | 38* | 3 | -1
Cc1sc2ncnc(NCCC3=CCCCC3)c2c1C | 0 | 44* | 2 | 0
CC(C)(C)C(=O)N1CCCC(c2nc3c(nnn3Cc3ccccc3)c(=O)[nH]2)C1 (stereo unspecified) | 0 | -9 | 6 | 2
CC(C)c1ccccc1OCC(=O)Nc1ccc(S(=O)(=O)NC(C)(C)C)cc1 | 0 | 8 | 6 | -1
O=C(Cn1ncc2c(=O)oc3ccccc3c21)N1CCN(c2cccc(Cl)c2)CC1 | 1 | 41* | 12 | -1
SMILES | FBW7 act | TEAD-YAP block | MITF inh | GPR151 activ
N#Cc1ccccc1C[N+]1=C(N)c2ccccc2C1 | 0 | 0 | -7 | 0
COC(=O)c1ccc2c(=O)n(CCN3CCOCC3)c(SCC(=O)N3CCN(c4ccccc4OC)CC3)nc2c1 | 0 | 0 | 4 | -1
Cc1ccc(NCc2nc3ccccc3n2C)cc1 | 0 | 35* | 23 | -5
COc1cccc(N2CC(O)=C(c3nc4ccccc4[nH]3)C2=N)c1 | 0 | 37* | 1 | 1
COc1ccccc1N1CCN(C(=O)c2ncoc2-c2ccccc2C(F)(F)F)CC1 | 0 | 51* | -17 | 0
Cc1cccc(OCC(=O)N/N=C2\CC(=O)CC(C)(C)C2)c1 | 0 | 1 | 10 | 1
CC(C)c1ccc(/C=C2/SC(=Nc3ccccc3Cl)NC2=O)cc1 | 0 | 0 | 6 | 1
O=C(COc1ccc(Br)cc1Br)Nc1ncn[nH]1 | 0 | 44* | 9 | 1
O=C1C(Cl)=C(Nc2cccc(O)c2)C(=O)N1c1cccc(Cl)c1Cl | 0 | 53* | 10 | -1
COC(=O)C1=CN(CC23CC4CC(CC(C4)C2)C3)C=C(C(=O)OC)C1c1ccsc1 | 1.9* | -3 | -8 | -1
CCc1nn(CC(=O)C(C)(C)C)c(=O)c2cc3ccsc3n12 | 17* | 2 | -4 | -1
CC1CN(CCOCCOc2ccc(Cl)c3ccccc23)CC(C)O1 (stereo unspecified) | 0 | 7 | 21 | 0
CCOC(=O)c1cc2sc(Br)cc2n1CC(=O)N(C)C | 0 | 34* | -12 | 1
CC(C)C(=O)Nc1ccc(-c2nc3cccnc3s2)cc1 | 0 | 87* | 12 | -5
